Data as given in ChEMBL document CHEMBL4808148, “HDAC6 screening dataset using tau-based substrate in an enzymatic assay yields selective inhibitors and activators” (2021).
About 150 (2.7%) of roughly 5,600 compounds showed an effect of 50% or more. Only a selection was taken, and strong results are over-represented in it overall.

The compounds below were run against T1, Protein deacetylase HDAC6 (Homo sapiens) (UniProt Q9UBN7). Settings: at 10 µM.
T1 sequence (whole entry): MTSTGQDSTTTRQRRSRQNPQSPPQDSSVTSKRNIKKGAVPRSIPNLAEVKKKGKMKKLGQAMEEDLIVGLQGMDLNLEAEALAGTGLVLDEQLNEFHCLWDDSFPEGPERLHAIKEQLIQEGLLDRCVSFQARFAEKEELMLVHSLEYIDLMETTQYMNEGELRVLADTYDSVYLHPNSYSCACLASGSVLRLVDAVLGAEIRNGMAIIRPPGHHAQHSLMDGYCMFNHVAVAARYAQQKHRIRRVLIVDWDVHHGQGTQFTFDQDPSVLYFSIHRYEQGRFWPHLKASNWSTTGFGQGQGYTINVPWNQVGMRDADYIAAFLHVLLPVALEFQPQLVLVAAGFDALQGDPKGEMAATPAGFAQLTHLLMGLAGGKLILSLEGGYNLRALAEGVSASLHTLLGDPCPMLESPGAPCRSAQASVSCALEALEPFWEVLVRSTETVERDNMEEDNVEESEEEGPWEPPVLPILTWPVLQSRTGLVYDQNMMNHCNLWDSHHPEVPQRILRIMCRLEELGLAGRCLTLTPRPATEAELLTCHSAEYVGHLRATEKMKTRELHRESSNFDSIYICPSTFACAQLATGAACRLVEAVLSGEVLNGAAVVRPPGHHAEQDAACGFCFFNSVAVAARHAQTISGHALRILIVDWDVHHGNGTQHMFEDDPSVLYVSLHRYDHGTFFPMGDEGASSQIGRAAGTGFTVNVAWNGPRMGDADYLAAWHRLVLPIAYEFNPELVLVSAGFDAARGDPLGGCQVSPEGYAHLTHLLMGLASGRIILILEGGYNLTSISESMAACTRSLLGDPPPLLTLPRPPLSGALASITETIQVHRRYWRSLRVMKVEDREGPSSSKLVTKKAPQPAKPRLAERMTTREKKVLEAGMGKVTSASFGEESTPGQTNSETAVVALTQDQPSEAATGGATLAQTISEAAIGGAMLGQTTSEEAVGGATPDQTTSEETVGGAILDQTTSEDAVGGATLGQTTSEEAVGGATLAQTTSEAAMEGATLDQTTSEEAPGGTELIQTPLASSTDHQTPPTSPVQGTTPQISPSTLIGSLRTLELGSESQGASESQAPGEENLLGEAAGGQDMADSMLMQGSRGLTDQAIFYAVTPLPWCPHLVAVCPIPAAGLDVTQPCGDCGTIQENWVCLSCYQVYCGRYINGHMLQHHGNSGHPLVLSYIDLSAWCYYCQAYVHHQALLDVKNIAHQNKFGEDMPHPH

SMILES	inhibition [%]
COc1ccc(C2C(=O)c3ccccc3C2=O)cc1	97.2
N[C@@H]1c2cccnc2[C@H](OC(=O)N2CCC(n3c(=O)[nH]c4ncccc43)CC2)CC[C@H]1c1cccc(F)c1F	-1.43
CCc1c(C(=O)Nc2cc(S(=O)(=O)N(CC)CC)ccc2O)[nH]c(C)c1C(C)=O	-2.94
CC(C)Oc1ccc2c(=O)c3cc(C(=O)O)ccc3oc2c1	76.3
COc1cc2nc(C3CC3)nc(N3CCN(c4ccccc4OC)CC3)c2cc1OC	0
O=c1[nH]cnc2ccccc12	-1.07
Nc1nc(N)c2nc(-c3ccccc3)c(N)nc2n1	22
O=C(O)c1ccccc1Nc1ccc(CCc2ccc(Cl)c(Cl)c2)cc1	-6.85
O=C(/C=C/c1cccc(S(=O)(=O)Nc2ccccc2)c1)NO	97.7
O=C(O)CCCN1C(=O)c2cccc3cccc(c23)C1=O	-1.41
CCOC(=O)N1c2ccc(C(F)(F)F)cc2[C@@H](N(Cc2cc(C(F)(F)F)cc(C(F)(F)F)c2)C(=O)OC)C[C@H]1CC	-1.4
COc1ccc(Cl)c(Nc2nc3ccccc3nc2NS(=O)(=O)c2cccc(NC(=O)C(C)(C)N)c2)c1	-9.43
CC[C@H](CC[C@@H](C)[C@H]1CC[C@H]2[C@@H]3CC=C4C[C@@H](O[C@@H]5O[C@H](CO)[C@@H](O)[C@H](O)[C@H]5O)CC[C@]4(C)[C@H]3CC[C@]12C)C(C)C	2.47
COc1ccc(C2CC(c3ccccc3)=NN2c2ccc(S(N)(=O)=O)cc2)cc1 (stereo unspecified)	-2.13
Cc1ccc(-c2cn3c4c(sc3n2)CCCC4)cc1	95.1
Cc1n[nH]c2ccc(-c3cncc(OC[C@@H](N)Cc4ccccc4)c3)cc12	-5.53
C[C@H](C[C@H](N)C(=O)O)C(=O)O	2.11
COc1cc2c(=O)c(-c3ccc(O)cc3)coc2cc1O	96.6
Nc1nccc(/C=C/c2ccccc2)n1	96.2
Cc1nc(C#Cc2ccnc(Cl)c2)c(C)n1-c1ccc(F)cc1	-3.13
Cc1nc(N)sc1-c1ccnc(Nc2ccc(N3CCOCC3)cc2)n1	71.7
OC[C@H]1NCC[C@@H](O)[C@@H]1O	-1.49

SMILES	inhibition [%]
CCN(CC)Cc1ccc(Nc2ccnc3cc(Cl)ccc23)cc1O	0.37
O=C1S/C(=C\c2ccc(OCc3cccc(B(O)O)c3)cc2)C(=O)N1Cc1ccc(F)cc1	8.15
Oc1ccc2c(c1)CC[C@H](c1ccccc1)[C@@H]2c1ccc(OCCN2CCCC2)cc1	-2.46
CC1(C)CCC(C)(C)c2cc(NC(=O)c3ccc(C(=O)O)cc3)ccc21	-2.96
CC(=O)Nc1ncc([N+](=O)[O-])s1	-3.88
Cc1cccc(C)c1NC(=O)/N=C1\CCCN1C	-2.32
CCOC(=O)COc1ccc2c(=O)cc(-c3ccccc3)oc2c1	-3.12
COc1ccc(O)cc1	1.74
O=c1c(O)c(-c2ccc(O)c(O)c2)oc2cc(O)ccc12	8.31
CSc1ccc(C(=O)N[C@@H]2CCCC[C@@H]2NC(=O)CNC(=O)c2cc(C(F)(F)F)ccc2NC(=O)NC(C)C)cc1	-5.32
COc1cc(/C=C/c2ccc(O)cc2)cc(OC)c1	-1.8
CCC(CC)Nc1cc(C)nc(Oc2c(C)cc(C)cc2C)c1C	-6.76
COc1ccc(COc2ccc(Cc3cnc(N)nc3N)cc2OC)cc1	58.8
O=C1C[C@@H](c2ccccc2)Oc2cc(O)cc(O)c21	4
O=c1c(-c2ccc(O)cc2)coc2c(C3OC(CO)C(O)C(O)C3O)c(O)ccc12 (stereo unspecified)	-5.66
Nc1nccs1	-0.93
CO[C@H]1CC[C@@H](C(=O)c2ccc3nc4c(cc3c2)CCCO4)CC1	1.73
C[C@@H]1CC(=O)c2c(ccc3c2C(=O)c2cccc(O)c2C3=O)C1	77.5
O=C(CCCCCN1C(=O)c2cccc3cccc(c23)C1=O)NO	98.7
N#Cc1c[nH]c2c(C(=O)N3CCN(CCc4ccc(F)cc4)CC3)cccc12	4.22
C[C@H](NCc1ccc(OCc2cccc(F)c2)cc1)C(N)=O	88.8
COc1ccc(-c2cc(=O)c3c(OC)c(OC)c(OC)c(OC)c3o2)cc1OC	-7.64

SMILES	inhibition [%]
CN(C)c1ccc2c(c1)Sc1cc(N(C)C)ccc1N2	32.3
O=C(/C=C/c1ccccc1)NCCO	44.6
CCn1c(=O)c(-c2ccc(Cl)cc2Cl)cc2cnc(Nc3ccc(N4CCNCC4)c(F)c3)nc21	-3.08
O=S(=O)(NCCCCCCc1ccccc1)c1cccc2c(Cl)cccc12	-3.75
Fc1ccc(-c2cncc(CN3CCN(c4cccc5c4OCCO5)CC3)c2)cc1	2
COc1cc2nc(N3CCN(C(=O)C4CCCO4)CC3)nc(N)c2cc1OC (stereo unspecified)	79
C=C1C(=O)[C@@]23C(CC[C@@H]1[C@H]2O)[C@@]12CO[C@]3(O)[C@@H](O)[C@@H]1C(C)(C)CC[C@@H]2O (stereo partly specified)	-6.66
O=C(O)C1CCCN(CCC=C(c2ccccc2)c2ccccc2)C1 (stereo unspecified)	-1.71
COC(=O)[C@H](CC(C)C)NC(=O)c1ccc(NC[C@@H](N)CS)cc1-c1cccc2ccccc12	3.13
O=C(O)CCCc1ccccc1	-4.8
CC(=O)OC1C[C@H]2C(C)(C)C(=O)C=C[C@]2(C)[C@H]2CC[C@@]3(C)[C@H](c4ccoc4)OC(=O)[C@H]4O[C@]43[C@]12C (stereo partly specified)	-9.28
O=C(Nc1ccc(C(=O)O)c(O)c1)c1ccccc1	95.5
c1nc2c(NC3CCCCC3)nc(Nc3ccc(N4CCOCC4)cc3)nc2[nH]1	-4.12
N[C@@H](CC(=O)NO)C(=O)O	-1.74
COc1ccc(-c2cc(=O)c3c(O)cc(O[C@@H]4O[C@H](CO[C@@H]5O[C@@H](C)[C@H](O)[C@@H](O)[C@H]5O)[C@@H](O)[C@H](O)[C@H]4O)cc3o2)cc1O	8.42
CC[C@@H]1C[C@H](N(Cc2cc(C(F)(F)F)cc(C(F)(F)F)c2)C(C)=O)c2cc(C(F)(F)F)ccc2N1C(=O)OC(C)C	88.1
CC(C)(C)/[N+]([O-])=C/c1ccc(S(=O)(=O)O)cc1S(=O)(=O)O	-5.01
CCN(CC)CCn1c(=O)c(Cc2ccc(OC)cc2)nc2ccccc21	-4.21
O=C(O)CC/C=C\C[C@@H]1CO[C@H](c2ccccc2Cl)O[C@@H]1c1ccccc1O	11.4
O=C(O)CCCCCCCC(=O)O	0.37
CCCn1c(=O)[nH]c2nc(-c3ccc(S(=O)(=O)O)cc3)[nH]c2c1=O	1.08
CCc1ccc(/C=C2/SC(=S)NC2=O)cc1	16.7
